Shown are actives, neighbours in structure and some others; about 0.95% of the full set was active somewhere.
RE007 growth inh: less growth of the S. pombe RE007 Vpr strain; Potency, µM (top dose mostly 92.2 µM), for inactives: at the highest dose activity change, negative = less growth, most hits filed as inhibitors; AID 651644; 360,000 compounds, 0.21% hits; S. pombe RE007 Vpr strain, BacTiter-Glo ATP luminescence, 24 h; active = well fitted falling curve with a large enough effect; inconclusive = small, poorly fitted or top-dose-only effect; inactive = no such curve, though single readings can be large or run the other way; also: nearly all actives have a fitted effect of over 50% in size
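Fission yeast RE007 carrying one integrated HIV-1 vpr copy, seeded at OD 0.01 in PMG+AL medium with 23 nL pinned compound. Grown 24 h at 30 degrees; viability read by BacTiter-Glo luminescence after 5 min.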
Giardia FBPA inh-1: inhibitors of Giardia lamblia fructose-1,6-bisphosphate aldolase; purified Giardia FBPA; Potency, µM (doses to about 59.6 µM), for inactives: at the highest dose activity, negative = inhibition, actives largely listed as inhibitors; A8B2U2; 290,000 compounds, 0.71% hits; also: nearly all actives have a fitted effect of over 55% in size
Target sequence (A8B2U2 whole entry, looked up): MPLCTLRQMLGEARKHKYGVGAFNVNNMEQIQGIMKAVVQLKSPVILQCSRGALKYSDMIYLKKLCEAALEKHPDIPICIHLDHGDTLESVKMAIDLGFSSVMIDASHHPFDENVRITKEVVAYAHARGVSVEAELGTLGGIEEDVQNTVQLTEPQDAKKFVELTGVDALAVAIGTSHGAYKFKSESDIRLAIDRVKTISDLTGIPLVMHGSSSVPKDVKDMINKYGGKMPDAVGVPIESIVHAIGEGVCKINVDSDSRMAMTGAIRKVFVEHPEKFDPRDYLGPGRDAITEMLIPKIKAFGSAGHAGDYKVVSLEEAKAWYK
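Giardia FBPA (40 nM reagent) was preincubated 10 min at RT with compound (up to 57.5 uM final), then substrate plus GAPDH/TPI/NAD/arsenate coupling system with diaphorase/resazurin was added; resorufin fluorescence (525/598 nm) was read after 20 min.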
TbPYK inhibitor: blocks Trypanosoma brucei pyruvate kinase. TbPYK enzyme, Kinase-Glo Plus ATP luminescence, 45 min. Potency, µM (titrated, usually from 76.8 µM), for the others: at the highest dose activity, negative = inhibition, actives largely listed as inhibitors. 410,000 compounds, 0.12% hits. AID 624173; also: nearly all actives have a fitted effect of over 50% in size
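Activity of T. brucei pyruvate kinase was followed by Kinase-Glo Plus luminescence after the enzyme reacted 45 min at room temperature with 130 uM ADP (final) and substrate. Test compounds were added before ADP at multiple concentrations.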
LmPK inh: LmPK (Leishmania mexicana) enzyme inhibition; Q27686; 290,000 compounds, 0.37% hits; Potency, µM (top dose mostly 57.5 µM), without a hit: top-dose activity change, negative = inhibition, actives largely listed as inhibitors; purified LmPK, Kinase-Glo ATP luminescence, 1 h
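qHTS format; LmPK 0.1 nM; substrates PEP 0.5 mM and ADP 0.1 mM. One-hour room-temperature incubation, then coupled luciferase luminescence; 0.5 nM enzyme wells mark activation.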
Giardia growth: inhibitors of Giardia lamblia growth; shares compounds with Giardia FBPA inh-1; Giardia lamblia trophozoite growth inhibition; Potency, µM (top dose mostly 57.5 µM), without a hit: at the top dose activity change, negative = inhibition, hits mostly inhibitors; 1,500 compounds, 5% hits; AID 2785;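 also: trophozoites exposed to compound for 48 h at 37 °C; nearly all actives have a fitted effect of over 70% in size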
Mammal cell tox: mammalian cytotoxicity of Giardia aldolase inhibitor hits | shares compounds with Giardia FBPA inh-1 | mammalian cell viability counter-screen, qHTS | Potency, µM (top dose mostly 57.5 µM), without a hit: top-dose viability change, negative = toxicity, most hits filed as inhibitors | 1,500 compounds, 4% hits | AID 2786;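 also: Chinese hamster ovary cells used as mammalian cytotoxicity surrogate; viability measured as cellular ATP by luminescence; compound exposure lasted 48 h before reading; nearly all actives have a fitted effect of over 60% in size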
Giardia FBPA inh-2: confirmation of Giardia fructose-bisphosphate aldolase inhibitors. Potency, µM (top dose mostly 57.5 µM), for the others: top-dose activity change, negative = inhibition, usual class: inhibitors. shares compounds with Giardia FBPA inh-1. 1,500 compounds, 5% hits. purified Giardia aldolase enzyme activity, qHTS; also: nearly all actives have a fitted effect of over 45% in size
Rabbit aldolase: blocks rabbit muscle aldolase in Giardia aldolase selectivity test; Rabbit muscle FBPA enzyme inhibition, selectivity counter-screen; shares compounds with Giardia FBPA inh-1; Potency, µM (top dose mostly 57.5 µM), inactives show at the highest dose activity, negative = inhibition, actives largely listed as inhibitors; 1,500 compounds, 4% hits; also: nearly all actives have a fitted effect of over 60% in size
Target sequence (P00883 whole entry, looked up): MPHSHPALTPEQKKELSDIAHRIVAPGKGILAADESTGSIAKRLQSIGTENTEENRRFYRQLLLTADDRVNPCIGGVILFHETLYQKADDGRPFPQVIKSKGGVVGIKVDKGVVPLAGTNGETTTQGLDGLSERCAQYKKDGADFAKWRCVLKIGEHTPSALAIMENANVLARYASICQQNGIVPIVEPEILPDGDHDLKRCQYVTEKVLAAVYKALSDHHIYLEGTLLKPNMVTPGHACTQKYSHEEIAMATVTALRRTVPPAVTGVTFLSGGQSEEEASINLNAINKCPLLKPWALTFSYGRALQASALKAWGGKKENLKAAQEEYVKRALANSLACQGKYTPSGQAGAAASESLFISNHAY
GAPDH coupling: counter-screen for Giardia aldolase inhibitors: GAPDH coupling enzyme | shares compounds with Giardia FBPA inh-1 | 1,500 compounds, 6% hits | GAPDH coupling enzyme counterscreen, biochemical, qHTS | Potency, µM (highest dose often 57.5 µM), without a hit: top-dose activity change, negative = inhibition, most hits filed as inhibitors; also: nearly all actives have a fitted effect of over 55% in size
Active calls of the source: *; ? = inconclusive; / = not tested or not shown; [ ] = remark or other dose. Unless noted, calls follow the shape of the dose curve; as a rule, active = well fitted curve in the direction sought with a large enough effect; inconclusive = small, poorly fitted or top-dose-only effect, or another doubt; inactive = no such curve, though single readings can be large; an effect the other way counts as inactive or inconclusive. % is scaled to controls: 0 for no effect and ±100 for the full control effect; potency is read from the fitted curve at half-maximal effect.

SMILES	RE007 growth inh	Giardia FBPA inh-1	TbPYK inhibitor	LmPK inh	Giardia growth	Mammal cell tox	Giardia FBPA inh-2	Rabbit aldolase	GAPDH coupling
CCOc1ccc(N2C(=O)CC(Cc3cc(C)cc(C)c3)C2=O)cc1 (stereo unspecified)	-8%	2%	-3%	-2%	/	/	/	/	/
CC(C)(C)CC(=O)Nc1nnc(SCC(=O)NC2CCCCC2)s1	-14%	-4%	-7%	1%	/	/	/	/	/
COc1cccc(C(=O)NCC(c2cccs2)N2CCOCC2)c1 (stereo unspecified)	-1%	/	7%	/	/	/	/	/	/
O=C(Oc1ccccc1)c1cccc(C(=O)Oc2ccccc2)c1	/	/	0%[157 µM]	/	/	/	/	/	/
Cn1c(=O)[nH]c(=O)c2c1[nH]c(=S)n2CCCc1ccccc1	8%	3.5µM*	?	-23%	-10%[38.3 µM]	-3%	-12%	35µM*	-1%
COCCOC(=O)c1c(N)n(Cc2ccco2)c2nc3ccccc3nc12	-3%	7.1µM*	-2%	2%	-5%[38.3 µM]	7%	-11%	-6%	-9%
COc1ccccc1-c1noc(-c2ccncc2)n1	-23%	7%	-4%	?	/	/	/	/	/
O=C(O)c1ccc(-c2ccc3cc(C45CC6CC(CC(C6)C4)C5)c(O)cc3c2)cc1	/	-30%	/	/	/	/	/	/	/
COc1ccc(N2C(=O)CC(N(CCc3ccc(OC)c(OC)c3)C(=S)Nc3ccccc3)C2=O)cc1 (stereo unspecified)	24%	-17%	-10%	2%	/	/	/	/	/
CC1(C)S[C@@H]2[C@H](NC(=O)[C@H](N)c3ccccc3)C(=O)N2[C@@H]1C(=O)OCOC(=O)[C@@H]1N2C(=O)C[C@@H]2S(O)(O)C1(C)C	/	/	-5%	/	/	/	/	/	/
CC(C)(C)S(=O)N1Cc2cn(Cc3ccccc3)c(=O)cc2[C@H]1CCO (stereo partly specified)	8%	/	-8%	/	/	/	/	/	/
CCCCCCCCN1C(=O)[C@H](CC(=O)NCCCOCCCC)C[C@@]2(C(=O)OC)CC(C)(C)CC=C12	-1%	/	/	/	/	/	/	/	/
COc1cc(/C=N/Nc2nc(=O)[nH]nc2C)cc([N+](=O)[O-])c1O	-12%	20µM*	-7%	-16%	?	19%	-15%	-21%	-15%
COc1ccc(OC)c(C2CC(=O)N3CN(c4ccccc4)CSC3=C2C#N)c1 (stereo unspecified)	-2%	1.8µM*	3.5µM*	18%	?	2%	-22%	?	-15%
O=C1CC(N2CCN(Cc3ccccc3)CC2)C(=O)N1c1ccccc1 (stereo unspecified)	-5%	5%	3%	2%	/	/	/	/	/
O=c1cc(-c2ccc(O)cc2)oc2c(O)c(O)c(O)c(O)c12	5%	6.3µM*	-28%	-16%	-8%[38.3 µM]	-10%	21µM*	18µM*	?
CCCOc1ccc(N2C(=O)CC(N(Cc3ccccc3)N=O)C2=O)cc1 (stereo unspecified)	-12%	-2%	2%	4%	/	/	/	/	/
COc1ccc([N+](=O)[O-])cc1N(CC(=O)NCCC1=CCCCC1)S(C)(=O)=O	-2%	2%	-9%	0%	/	/	/	/	/
C=CCN(CC#CCOc1ccccc1OC)CC=C	/	20µM*	/	-1%	0%[10.4 µM]	8%	5%	15%	1%
Cc1n[nH]c(=O)nc1N/N=C/c1ccc(O)c([N+](=O)[O-])c1	-22%	18µM*	-11%	?	14µM*	10%	-11%	-15%	-6%
CNC1CCc2cc(OC)c(OC)c(OC)c2-c2ccc(OC)c(=O)cc21 (stereo unspecified)	/	/	1%	/	/	/	/	/	/
Cc1nn(-c2ccccc2)c(C)c1/C=N/Nc1nc2ccccc2[nH]1	-18%	20µM*	-9%	?	14µM*	25µM*	8%	0%	-16%
O=C(O)c1cc(-c2cc(C(=O)O)c3ccccc3n2)nc2ccccc12	/	2.5µM*	/	1%	-13%[38.3 µM]	-11%	-2%	4%	-6%
O=C(NC(=S)N1CCN(C/C=C/c2ccccc2)CC1)c1ccc(Cl)nc1	1%	7.9µM*	-18%	4%	-14%[38.3 µM]	?	-2%	4%	-8%
CC[N+](CC)(CC)CCOC(=O)C(C1CCCC1)C1CCCC1	/	/	-2%	/	/	/	/	/	/
SMILES	RE007 growth inh	Giardia FBPA inh-1	TbPYK inhibitor	LmPK inh	Giardia growth	Mammal cell tox	Giardia FBPA inh-2	Rabbit aldolase	GAPDH coupling
OC(c1cccc(Cl)c1)c1ncc(-c2cccc(C(F)(F)F)c2)[nH]1 (stereo unspecified)	-17%	/	-3%	/	/	/	/	/	/
C=CC1=C[C@@H](O)C2OC2C12OCCCO2 (stereo partly specified)	/	-2%[12.9 µM]	/	/	/	/	/	/	/
Cc1ccsc1/C=C/c1ccc2cccc(O)c2n1	?	-12%	6%	?	/	/	/	/	/
O=C(O)CC1OCC=C2CN3CCC45C6=CC(=O)C(=O)C([N+](=O)[O-])=C6NC4C1C2CC35 (stereo unspecified)	-4%	1.3µM*	1%	-12%	13µM*	-11%	4.5µM*	8.9µM*	4µM*
Cn1c(=O)c(=O)n(C)c2cc([N+](=O)[O-])c([N+](=O)[O-])cc21	9%	-20%	1%	3%	/	/	/	/	/
N#CC1=C(S)N(c2ccccc2)C(c2cccs2)NC1=O (stereo unspecified)	-12%	6.3µM*	-1%	-1%	-17%	-5%	5%	4%	6%
CC(C)(C)NC(=O)[C@@H]1CC[C@@H]2[C@@H]3CC[C@@H]4NC(=O)C=C[C@@]4(C)[C@H]3CC[C@]21C	/	5%[21.7 µM]	2%[33.2 µM]	/	/	/	/	/	/
CC(C)(C)c1cc(C(=S)N2CCN(CCO)CC2)cc(C(C)(C)C)c1O	18%	10µM*	?	0%	-4%[10.4 µM]	-4%	-12%	?	?
O=C(NN=Cc1cc(Cl)ccc1[N+](=O)[O-])c1ccco1	-13%	/	2%	/	/	/	/	/	/
CC1(C)CC(=O)C(/C=N/n2cnc3ccccc3c2=O)=C(O)C1	-12%	18µM*	-7%	-20%	0%	-2%	5%	-1%	3%
C#CCn1c(O)c(N=NC(=O)C(O)c2ccccc2)c2ccccc21 (stereo unspecified)	6%	8%	-5%	0%	/	/	/	/	/
Nc1nccc(-c2ccc3noc(-c4ccc(Cl)cc4)c3c2)n1	/	/	0%	/	/	/	/	/	/
COCCn1c(C)c(C)c2c(NCCc3ccccc3)ncnc21	-3%	28µM*	25%	2%	-28%	?	1%	1%	12%
S=c1[nH]nc(-c2ccncc2)n1Cc1ccccc1	6%	-6%	?	?	/	/	/	/	/
O=C(O)CC1OCC=C2CN3CCC45c6ccccc6NC4C1C2CC35 (stereo unspecified)	1%	-10%	6%	-4%	/	/	/	/	/

Screening data from PubChem.
